# Screening results as filed in PubChem BioAssay.
# CASP6 VEID inh: caspase-6 (human) enzyme inhibition; purified caspase-6, Z-VEID-R110 cleavage fluorescence; inhibition, % at 12.5 µM; actives 0.53% (n = 350,000);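 active = mean inhibition across replicates at least about 35%, with every replicate also reaching that limit, limit read from the data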;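 also: 0% = median of neutral control wells and 100% = no fluorescence left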
# LEDGF integ inh: blocks HIV-1 LEDGF/p75-dependent DNA integration. TR-FRET IN-LEDGF/p75 DNA integration, Eu/Cy5. AID 743269. actives 0.64% (n = 370,000). inhibition, % at 3.7 µM;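 active = inhibition above the screen-wide mean plus 3 SD, cut at about 13% in these data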;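 also: signal is the Cy5 over europium emission ratio at 671 and 618 nm; 0% = plate median of compound wells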
# UHRF1 binding: blocks human UHRF1 binding to methylated DNA; UHRF1 binding to methylated oligo, TR-FRET; AID 687016; inhibition, % at 4.4 µM; actives 0.75% (n = 370,000); Q96T88; in the data active = inhibition above about 21%;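 also: UHRF1 SRA domain binding a hemimethylated CpG hairpin DNA probe; 0% = median of test compound wells and 100% = reference inhibitor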
# Target sequence (Q96T88 whole entry, looked up, the tested form may be a part): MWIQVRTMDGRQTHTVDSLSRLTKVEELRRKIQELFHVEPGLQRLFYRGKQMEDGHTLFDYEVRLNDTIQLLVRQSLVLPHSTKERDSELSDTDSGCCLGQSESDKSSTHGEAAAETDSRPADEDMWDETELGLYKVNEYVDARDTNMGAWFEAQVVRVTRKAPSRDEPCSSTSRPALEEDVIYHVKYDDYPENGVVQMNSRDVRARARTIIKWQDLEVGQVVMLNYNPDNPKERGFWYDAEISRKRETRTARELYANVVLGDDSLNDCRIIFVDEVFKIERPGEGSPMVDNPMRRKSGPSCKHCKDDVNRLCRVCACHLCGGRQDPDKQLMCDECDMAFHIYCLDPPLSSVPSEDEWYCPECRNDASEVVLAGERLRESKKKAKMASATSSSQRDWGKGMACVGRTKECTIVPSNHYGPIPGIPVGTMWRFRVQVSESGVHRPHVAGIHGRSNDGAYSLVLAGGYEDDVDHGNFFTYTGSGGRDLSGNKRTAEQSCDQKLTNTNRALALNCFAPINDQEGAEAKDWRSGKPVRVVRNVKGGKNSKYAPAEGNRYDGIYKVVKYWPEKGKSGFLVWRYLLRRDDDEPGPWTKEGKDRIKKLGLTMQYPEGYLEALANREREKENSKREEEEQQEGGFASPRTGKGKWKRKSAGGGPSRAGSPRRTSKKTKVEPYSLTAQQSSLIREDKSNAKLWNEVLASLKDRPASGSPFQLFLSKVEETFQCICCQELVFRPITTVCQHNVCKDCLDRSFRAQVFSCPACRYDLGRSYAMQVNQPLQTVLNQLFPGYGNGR
# MBD2 DNA inh: blocks human MBD2 binding to methylated DNA | Q9UBB5 | TR-FRET, MBD2 binding to methylated oligonucleotide | actives 0.31% (n = 370,000) | inhibition, % at 4.4 µM; in the data active = inhibition above about 13%
# * hit, by the source's call; . = no result given. Shown are actives, neighbours in structure and some others; about 1.4% of the full set was active somewhere.
SMILES,CASP6 VEID inh,LEDGF integ inh,UHRF1 binding,MBD2 DNA inh
Cn1c(N)c(N=O)c(=O)n(C)c1=S,60.0*,-2.9,-10.7,-16.2
O=C(Nc1cccc([N+](=O)[O-])c1)Nc1cccc([N+](=O)[O-])c1,-1.4,-0.4,4.5,4.9
C/C=C/c1ccc2c(c1)O[C@@H](CN(C)C(=O)NCCC)[C@H](C)CN([C@H](C)CO)S2(=O)=O,1.3,.,.,.
CCOC(=O)c1cnc2ccccc2c1Nc1ccc(C(=O)O)cc1,-1.6,-0.8,25.6*,2.8
O=C1CCCC(O)=C1N=Nc1cccc(C(=O)O)c1,37.3*,4.9,20.7*,0.8
O=C1SC(SCc2ccccc2)=N/C1=C\c1ccc(C(=O)O)cc1,0.1,3.2,6.7,4.5
Cn1nc(C(F)(F)F)c(C#N)c1N1CCN(c2ccccn2)CC1,-0.4,-1.4,22.9*,8.5
CCN(CC(=O)NCc1ccc(F)cc1)C(=O)C(C)Oc1cccc(Cl)c1 (configuration not stated),-1.3,-0.5,22.6*,9.6
CCCc1nc2c(C)cc(Br)cn2c1Cc1ccccc1C(F)(F)F,-3.1,1.2,22.0*,8.7
O=C(O)c1cc(-c2c[nH]c3ccccc23)nc2ccc3ccccc3c12,2.0,1.1,20.9*,0.7
CCCCCCSc1cc(-c2nc3ccc(Cl)cn3c2NC2CCCCC2)ccc1OC,2.0,-0.5,57.7*,0.2
C[C@@H]1CN([C@H](C)CO)C(=O)c2cc(NC(=O)Cc3cn(C)c4ccccc34)ccc2O[C@@H]1CN(C)C(=O)Nc1cccc2ccccc12,1.1,.,.,.
CCCc1cn(CC[C@@H]2CC[C@H](NC(=O)Cc3cccnc3)[C@H](CO)O2)nn1,-0.6,.,.,.
CCOc1cc(/C=N/NC(=O)c2cc(C3CC3)[nH]n2)ccc1O,3.9,-0.4,21.2*,5.6
O=C(N/N=C/c1cccnc1)c1cc(-c2cccs2)nc2ccccc12,.,1.0,0.3,0.6
O=S(=O)(N[C@H]1CC[C@@H](CCn2cc(-c3cccnc3)nn2)O[C@H]1CO)c1ccc(Cl)cc1,0.8,.,.,.
O=C1NC(=S)S/C1=C\c1cc2ccccc2nc1N1CCCCC1,4.3,1.9,78.4*,3.6
N=C1/C(=C/c2ccco2)C(=O)N=C2SC(CC(=O)N3CCCC3)=NN12,51.4*,12.7,13.5,4.5
O=C(c1ccccc1)N1CC(=O)N2[C@H](CO)[C@H](c3ccc(C#CC4CC4)cc3)[C@@H]2C1,-1.9,.,.,.
COCCNC(=S)Nc1ccc(S(=O)(=O)Nc2ncccn2)cc1,0.7,-2.4,3.9,5.3
COc1cccc(-c2nn(-c3ccccc3)cc2C(=O)NCC(=O)O)c1,.,2.1,22.3*,8.2
N#C[C@H]1[C@H](c2ccccc2-c2ccc(F)cc2)[C@@H](CO)N1C(=O)Cc1cccnc1,-0.4,.,.,.
Cc1cc(C)cc(NC(=S)Nc2cccc3ccccc23)c1,0.4,-3.1,66.5*,-1.1
O=S1(=O)CC(N2CCN(Cc3ccccc3F)CC2)CN1Cc1cn(Cc2ccc(C(F)(F)F)cc2)nn1 (configuration not stated),-0.8,7.5,21.0*,4.2
CCCC(=O)Nc1ccc2c(c1)C(=O)N(C)C[C@@H](OC)[C@H](C)CN(Cc1cncnc1)[C@@H](C)CO2,-4.1,.,.,.
SMILES,CASP6 VEID inh,LEDGF integ inh,UHRF1 binding,MBD2 DNA inh
Nc1c(Br)cc(Br)c2c1[nH]c(=O)c1ccccc12,38.8*,-5.9,-10.1,-6.7
O=C(O)C1CC(c2ccc(F)cc2)=NO1 (configuration not stated),.,3.9,26.8*,5.0
COc1ccc(-c2[nH]ncc2CN(C)CCN2CCOCC2)cc1F,-22.1,2.3,21.6*,10.8
Cc1ccc(/C=N/NC(=O)CNC(=O)c2cccs2)o1,11.9,-4.3,0.3,-0.6
COc1ccccc1S(=O)(=O)N[C@H]1CC[C@H](CC(=O)N2CCCCC2)O[C@H]1CO,0.2,.,.,.
CCOP(=O)(O)c1ccccc1OCCOc1ccccc1P(=O)(O)OCC,.,-3.4,4.4,-0.8
COC(=O)C1CN(Cc2cn(Cc3ccccc3)nn2)CCS(=O)(=O)N1Cc1ccccc1 (configuration not stated),.,-0.6,28.1*,5.7
Cc1ccnc(N/N=C/c2ccco2)n1,.,-1.3,-3.2,-2.5
O=C(O)/C(=C\c1cccc(F)c1)c1ccc(S(=O)(=O)N2CCCCC2)s1,29.7,-0.9,1.3,1.1
C[C@@H]1CN([C@H](C)CO)C(=O)c2cccc(NS(=O)(=O)c3ccccc3)c2O[C@H]1CN(C)S(=O)(=O)c1cn(C)cn1,-0.5,.,.,.
COCCCNC(=O)C1CCN(S(=O)(=O)c2ccc3nc4c(c(C(=O)O)c3c2)CCCCC4)CC1,-0.5,-2.4,1.3,1.3
CCOC(=O)c1nn(-c2ccc(C)c(C)c2)c(=O)c2c(N)scc12,.,4.6,1.3,-1.8
COc1ccc(S(=O)(=O)N2CCOC23CCN(S(=O)(=O)c2ccc(C)cc2)CC3)cc1,52.1*,5.7,1.2,2.9
Cc1cccc(NC(=O)CN(C)S(=O)(=O)c2cccc3cccnc23)c1C,2.2,1.4,-0.4,1.3
COCC(=O)N(C)C[C@H]1Oc2cc(-c3ccc(OC)cc3)ccc2S(=O)(=O)N([C@@H](C)CO)C[C@H]1C,5.8,.,.,.
Cc1ccc(S(=O)(=O)N(C)C[C@@H]2Oc3ccc(N(C)C)cc3CC(=O)N([C@@H](C)CO)C[C@H]2C)cc1,-0.3,.,.,.
O=C(c1ccc(Cl)c(S(=O)(=O)NCc2ccccc2)c1)N1CCN(c2ccccn2)CC1,0.0,.,.,.
OCCN(CCO)CC(O)COc1ccc2c(c1)OCO2 (configuration not stated),.,-1.7,67.0*,-0.5
Cc1ccc(CNC(=O)Cc2ccc(-n3cccc3)cc2)cc1,.,-0.5,-4.0,1.2
CC(=O)c1c(C)[nH]c(C(=O)Nc2ccccn2)c1C,-0.9,-0.6,0.2,5.3
O=C1CN(C(=O)CNCc2ccc(Cl)cc2)c2ccccc2N1,0.8,-1.2,62.4*,2.5
CC(=O)N[C@@H]1CC[C@H](CCNC(=O)C2CCCC2)O[C@H]1CO,-0.2,.,.,.
O=C(CCl)NC(Cc1c[nH]c2ccc(OCc3ccccc3)cc12)C(=O)O (configuration not stated),36.0*,0.9,0.1,-2.9
COCC#Cc1cnc2c(c1)C(=O)N([C@@H](C)CO)C[C@H](C)[C@@H](CN(C)Cc1ccccc1F)O2,1.5,.,.,.
O=C(CCN1C(=O)NC2(CCCC2)C1=O)Nc1cccc(S(=O)(=O)N2CCOCC2)c1,42.2*,0.4,5.7,7.4
CCOC(=O)Cn1cc(CN2C(C(=O)OC)CN(Cc3ccc(OC)cc3)CCS2(=O)=O)nn1 (configuration not stated),.,1.9,80.4*,5.7
CO/N=C/C(=N\Nc1ccccc1)C(=O)c1ccccc1,-3.2,-1.1,-2.8,-2.5
Cc1cccc(C)c1NC(=O)C1(NC(=O)Cn2cccc([N+](=O)[O-])c2=O)CCCCC1,-0.6,-2.6,23.6*,3.1
C=CC[C@]1(C(=O)OC)N=C(c2ccc(OCCCO)cc2)O[C@H]1c1ccccc1,-2.0,.,.,.
Cc1[nH][nH]c(=O)c1C(c1ccc(-c2cccc(C(=O)O)c2)o1)c1c(C)[nH][nH]c1=O,41.9*,12.8,13.1,-0.5
